A selection: hits, their analogues and other compounds. The true share with any hit is near 2.5%.
POLI inh: qHTS for Inhibitors of Polymerase Iota; 390,000 compounds, 1% hits; Potency, µM (top dose mostly 115 µM), without a hit: at the top dose activity, negative = inhibition, most hits filed as inhibitors; Pol iota fluorescent replication assay, 10 min; DNA polymerase iota (Homo sapiens), Q9UNA4
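Fluorescent replication assay read twice, at 0 min and 10 min after adding 50 nM (final) substrate. Enzyme (10 nM) and compounds were first incubated 15 min at room temperature; enzyme-free buffer wells were negative controls.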
Pol eta inh-1: qHTS for Inhibitors of Polymerase Eta | DNA polymerase eta (Homo sapiens), Q9Y253 | recombinant Pol eta, fluorescent DNA replication assay | Potency, µM (doses to about 114 µM), inactives show at the top dose activity change, negative = inhibition, actives largely listed as inhibitors | 390,000 compounds, 1.2% hits | AID 588591, 2011; further: on the % scale 0 is the no-effect control and ±100 the full control effect
Target sequence (Q9Y253 whole entry, looked up): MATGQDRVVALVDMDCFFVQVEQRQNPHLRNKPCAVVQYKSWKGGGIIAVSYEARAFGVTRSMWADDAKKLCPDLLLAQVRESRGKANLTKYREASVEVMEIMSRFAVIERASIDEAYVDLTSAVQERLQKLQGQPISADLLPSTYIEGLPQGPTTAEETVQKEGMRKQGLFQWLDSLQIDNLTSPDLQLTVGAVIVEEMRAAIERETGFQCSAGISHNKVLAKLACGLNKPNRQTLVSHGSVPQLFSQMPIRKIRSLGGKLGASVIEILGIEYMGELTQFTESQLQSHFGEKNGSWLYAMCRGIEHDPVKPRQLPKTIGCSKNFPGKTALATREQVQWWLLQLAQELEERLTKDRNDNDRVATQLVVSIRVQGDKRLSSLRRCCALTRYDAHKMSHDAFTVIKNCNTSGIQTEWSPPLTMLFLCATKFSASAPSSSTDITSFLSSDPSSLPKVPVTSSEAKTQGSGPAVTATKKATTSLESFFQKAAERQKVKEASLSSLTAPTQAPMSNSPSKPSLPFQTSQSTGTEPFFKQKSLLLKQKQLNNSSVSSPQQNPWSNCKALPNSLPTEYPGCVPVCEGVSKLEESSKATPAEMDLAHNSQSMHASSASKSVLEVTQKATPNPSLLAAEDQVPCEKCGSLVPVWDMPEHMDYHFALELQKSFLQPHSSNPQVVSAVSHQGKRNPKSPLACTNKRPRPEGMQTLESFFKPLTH
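Fluorescent replication assay: 50 nM final substrate added after a 15 min room-temperature compound preincubation with 10 nM enzyme. Signal taken at 0 min and again at 10 min.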
WRN helicase inh-1: qHTS for Inhibitors of WRN Helicase | Bifunctional 3'-5' exonuclease/ATP-dependent helicase WRN (Homo sapiens), Q14191 | WRN helicase unwinding, fluorescent forked duplex, kinetic | Potency, µM (series often up to 114 µM), for inactives: at the highest dose activity change, negative = inhibition, hits mostly inhibitors | 360,000 compounds, 0.46% hits; further: on the % scale 0 is the no-effect control and ±100 the full control effect; nearly all actives have a fitted effect of over 55% in size
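Primary qHTS, 1536-well format. 20 nM WRN + compound, 15 min RT; start with 100 nM forked fluorophore/quencher duplex, 2 mM ATP (final); kinetic read ex 525/em 598 nm.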
L3MBTL1 inh-1: qHTS Assay for the Inhibitors of L3MBTL1 | Lethal(3)malignant brain tumor-like protein 1 (Homo sapiens), Q9Y468 | AlphaScreen L3MBTL1–H3K9me1 peptide binding | Potency, µM (doses to about 57.1 µM), for the others: at the highest dose activity, negative = inhibition, usual class: inhibitors | 230,000 compounds, 0.66% hits | AID 485360, 2010; further: on the % scale 0 is the no-effect control and ±100 the full control effect; nearly all actives have a fitted effect of over 60% in size
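Read-out is AlphaScreen signal from streptavidin donor and nickel chelate acceptor beads (10 ug/mL final each) bridging L3MBTL1 (50 nM) and biotinylated K9-monomethylated H3(1-15) peptide (75 nM), after 30 min compound exposure at room temperature.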
Pol kappa inh-1: qHTS for Inhibitors of Polymerase Kappa | purified Pol kappa, fluorescent DNA synthesis assay, 10 min | DNA polymerase kappa (Homo sapiens), Q9UBT6 | AID 588579, 2011 | 400,000 compounds, 0.53% hits | Potency, µM (titrated, usually from 107 µM), without a hit: at the top dose activity, negative = inhibition, hits mostly inhibitors; further: on the % scale 0 is the no-effect control and ±100 the full control effect
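Kinetic fluorescence screen: compound preincubated 15 min RT with 10 nM enzyme; 50 nM substrate (final) initiates; reads at 0/10 min.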
POLB inh: qHTS Assay for Inhibitors of DNA Polymerase Beta. Pol beta primer extension/strand displacement, fluorescence kinetic. 340,000 compounds, 1.3% hits. Potency, µM (series often up to 114 µM), for inactives: top-dose activity change, negative = inhibition, hits mostly inhibitors. AID 485314, 2010. P06746; further: on the % scale 0 is the no-effect control and ±100 the full control effect
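Reaction started by 50 nM substrate onto compound-treated Pol beta (10 nM, 15 min preincubation, room temperature); plates read at 0 min and 10 min. Normalized concentration-effect data fitted by four-parameter Hill equation.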
L3MBTL1 inh-2: qHTS Assay for the Inhibitors of L3MBTL1: Hit Validation. Potency, µM, usual class: inhibitors. 500 compounds, 91% hits. L3MBTL1 methyl-lysine binding inhibition, biochemical qHTS. AID 540279, 2011. shares compounds with L3MBTL1 inh-1; further: nearly all actives have a fitted effect of over 70% in size
AlphaScreen ctr2: qHTS Assay for the Inhibitors of L3MBTL1: Hit Validationin AlphaScreen Counterscreen | shares compounds with L3MBTL1 inh-1 | AlphaScreen counterscreen, signal inhibition | Potency, µM (top dose mostly 57.1 µM), without a hit: at the top dose activity change, negative = inhibition, usual class: inhibitors | 500 tested, under 10 active; further: 0% is about no effect
TbPGK inh: qHTS for inhibitors of Phosphogylcerate Kinase: Hit Validation Screen. 500 compounds, 79% hits. Potency, µM (series often up to 57.5 µM), inactives show at the top dose activity change, negative = inhibition, hits mostly inhibitors. shares compounds with Pol kappa inh-1. TbPGK coupled GAPDH assay, Kinase-Glo luminescence; further: on the % scale 0 is the no-effect control and ±100 the full control effect; nearly all actives have a fitted effect of over 65% in size
Pol iota confirm: qHTS for Inhibitors of Polymerase Iota: Confirmatory Assay for Cherry-picked Compounds; shares compounds with Pol kappa inh-1; Pol iota primer extension, TAMRA/BHQ fluorescence; Potency, µM, hits mostly inhibitors; 1,500 compounds, 77% hits; AID 720496, 2013
Pol kappa inh-2: qHTS for Inhibitors of Polymerase Kappa: Confirmatory Assay for Cherry-picked Compounds; purified Pol-kappa, fluorescent strand-displacement substrate; AID 720501, 2013; Potency, µM, hits mostly inhibitors; shares compounds with Pol eta inh-1; 920 compounds, 76% hits
Pol eta inh-2: qHTS for Inhibitors of Polymerase Eta: Confirmatory Assay for Cherry-picked Compounds | 2,600 compounds, 64% hits | Pol eta primer extension, TAMRA/BHQ fluorescence, 10 min | Potency, µM, usual class: inhibitors | shares compounds with Pol eta inh-1
WRN helicase inh-2: qHTS for Inhibitors of WRN Helicase: Confirmatory Assay for Cherry-picked Compounds; Potency, µM (doses to about 57.1 µM), for the others: at the top dose activity, negative = inhibition, hits mostly inhibitors; shares compounds with WRN helicase inh-1; WRN helicase DNA unwinding, fluorescence kinetic; 610 compounds, 63% hits; AID 720497, 2013; further: nearly all actives have a fitted effect of over 65% in size
TO DNA binding: qHTS for Inhibitors of WRN Helicase: Thiazole Orange DNA Binding Counterscreen | shares compounds with WRN helicase inh-1 | thiazole orange DNA binding displacement, fluorescence | Potency, µM (series often up to 57.1 µM), for the others: top-dose activity change, negative = inhibition, actives largely listed as inhibitors | 610 compounds, 10% hits | AID 720499, 2013;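 further: drop in dye fluorescence marks compound binding to DNA; on the % scale 0 is the no-effect control and ±100 the full control effect; nearly all actives have a fitted effect of over 60% in size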
BLM helicase inh: qHTS for Inhibitors of WRN Helicase: BLM Helicase Counterscreen for WRN Inhibitors; shares compounds with WRN helicase inh-1; Potency, µM (series often up to 57.1 µM), without a hit: at the top dose activity change, negative = inhibition, most hits filed as inhibitors; AID 720503, 2013; 610 compounds, 60% hits; Recombinant BLM helicase DNA unwinding, red fluorescence; further: nearly all actives have a fitted effect of over 60% in size
The depositor's hits bear a star; ? = inconclusive; · = no result shown; [ ] = dose if it differs, or a comment. The call rests on the fitted dose curve; in most records, active means well fitted curve in the direction sought with a large enough effect; inconclusive means small, poorly fitted or top-dose-only effect, or another doubt; inactive means no such curve, though single readings can be large; an effect the other way counts as inactive or inconclusive. Potency means the concentration at half of the fitted maximal effect.

SMILES | POLI inh | Pol eta inh-1 | WRN helicase inh-1 | L3MBTL1 inh-1 | Pol kappa inh-1 | POLB inh | L3MBTL1 inh-2 | AlphaScreen ctr2 | Pol iota confirm | Pol eta inh-2 | WRN helicase inh-2 | TO DNA binding | BLM helicase inh | others
Fc1cccc(CCN2CCNC[C@@H]2Cc2ccccc2)c1 | ? | 11% | -3% | · | -8% | · | · | · | · | · | · | · | · | TbPGK inh=?
N#C/C(=C\c1ccc(O)c(O)c1)C(=O)Nc1cccc2ncccc12 | 3.2µM* | 2.8µM* | 14µM* | · | 4µM* | 0.79µM* | · | · | 6.7* | 3.8* | 4.3µM* | 12µM* | 1.7µM*
Cc1cc(C)c(OCC(=O)N2CC=C(c3ccccc3)CC2)c(C)c1 | -24% | -14% | -13% | · | -5% | 2% | · | · | · | · | · | · | ·
CN(c1ccccc1)c1ccc(/C=C(\CCC(=O)O)c2nc3ccccc3s2)cc1[N+](=O)[O-] | 22µM* | 8.9µM* | 27µM* | 28µM* | ? | 8.9µM* | 24* | ? | 27* | 67* | 22µM* | 27µM* | 8.6µM*
Cc1ccc(-c2cc(C(=O)O)c3cc(Br)ccc3n2)o1 | ? | 20µM* | 35µM* | 32µM* | ? | 22µM* | 21* | -5% | · | · | 15µM* | -10% | ?
Oc1ccc(C2=Nn3c(nnc3-c3ccco3)SC2)cc1O | 2.2µM* | 3.2µM* | 11µM* | 25µM* | 20µM* | 4µM* | 9.5* | 5% | 27* | 19* | 15µM* | -24% | 17µM* | TbPGK inh=5.8µM*
CN1/C(=C\C(=O)c2ccco2)C(C)(C)c2ccccc21 | ? | -8% | ? | 27% | -11% | 1% | · | · | · | · | -14% | -15% | -1%
COC(=O)c1ccc(N2NC(=O)/C(=C/c3ccc(-c4ccc(Cl)c(C(=O)O)c4)o3)C2=O)cc1 | 8.9µM* | 3.2µM* | 35µM* | 6.3µM* | 28µM* | 22µM* | 1.7* | -17% | 27* | 7.6* | 17µM* | ? | 22µM* | Pol kappa inh-2=4.7*
O=c1c2ccc(F)cc2sn1-c1ccccc1 | · | -15% | -7% | · | · | · | · | · | · | · | · | · | ·
Cc1cc(CC(=O)O)c2oc(-c3ccoc3)cc(=O)c2c1 | ? | 8.9µM* | ? | · | 40µM* | · | · | · | 34* | 7.6* | · | · | ·
Cc1cc(C(=O)O)c(C)n1-c1ccccc1 | 3% | 9% | -2% | · | -7% | 6% | · | · | · | · | · | · | ·
O=C(COC(=O)c1ccc(S(=O)(=O)NCc2ccco2)cc1)Nc1ncc(Cl)cc1Cl | 64% | -28% | -5% | -17% | -11% | ? | · | · | · | · | · | · | ·
CCOc1ccc(N2CC(C(=O)Nc3cc(OCC)c(N4CCOCC4)cc3OCC)CC2=O)cc1 (stereo not given) | 22% | -2% | -21% | -11% | -2% | · | · | · | · | · | · | · | ·
C=CCn1c(SCC(=O)c2ccc(O)c(O)c2)nnc1-c1ccc(OC)cc1 | 50µM* | 10µM* | 28µM* | 8.9µM* | 45µM* | · | 13* | 0% | ? | ? | 17µM* | -4% | ?
COCCN(C(=O)COC(=O)c1cc2c(s1)CCC2)c1c(N)n(Cc2ccccc2)c(=O)[nH]c1=O | 3.2µM* | 0.71µM* | 8.9µM* | 2.5µM* | 4.5µM* | · | 0.84* | -2% | 1.9* | 2.1* | 2.2µM* | ? | 0.43µM* | TbPGK inh=0.82µM*
COc1ccc(/C=C/C(=O)O)cc1S(=O)(=O)N1CCc2ccccc2C1 | ? | ? | -5%[11.6 µM] | ? | -11% | ? | · | · | · | ? | · | · | ·
CCN(CC(=O)Nc1c(F)cccc1F)C(=O)c1ccc2c(c1)C(=O)N(c1ccccc1C)C2=O | · | -13% | 6% | · | · | · | · | · | · | · | · | · | ·
COc1ccc(S(=O)(=O)NC(C)C(=O)NCc2ccncc2)cc1C (stereo not given) | 88% | -14% | 19% | · | -7% | 0% | · | · | · | · | · | · | ·
Cc1ccc(NC(=O)/C(C#N)=C/c2ccc(-c3ccc(Cl)c(C(=O)O)c3)o2)cc1C | -23% | -9% | · | · | ? | -21% | · | · | · | · | · | · | ·
